Assay [1] in a line: Viability counterscreen for agonist of constitutive androstane receptor (CAR) against the NCATS DSHEA and TCM libraries (AID 1794838).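 Note: HepG2 cells with CYP2B6 reporter and hCAR plus 0.75 µM PK11195 antagonist; 0% is about no effect.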 Put shortly: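 HepG2-CYP2B6-hCAR cells (2,500/well) treated 24 h at 37C with compounds plus 0.75 uM PK11195; viability read by CellTiter-Fluor fluorescence, Ex/Em 405/540 nm.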
Assay [2] can be described thus: HepG2 viability counterscreen (readout 2: ATP content) against the NCATS DSHEA and TCM libraries (AID 1794840). Note: 0% is about no effect. Put shortly:
(§1)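 HepG2 cells, 1,000/well, attached ~4 h, then exposed ~24 h at 37C to substances. Protease activity read by fluorescence of 25 uM GF-AFC (Ex/Em 380/510 nm) after 30 min; ATP then by CellTiter-Glo luminescence.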
On the technique in general: A counterscreen serves to expose hits that act by an unwanted route or on another target.

The nature of assay [3]: HepG2 viability counterscreen (readout 1: protease activity) against the NCATS DSHEA and TCM libraries (AID 1794841).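 Note: cells exposed to compounds for about 24 h before the protease read; 0% is about no effect.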 In a few lines: as §1
The target of assay [4] is Cytochrome P450 2C19 (Homo sapiens) (UniProt P33261). As to the kind of experiment: qHTS for inhibitors of CYP2C19 against the NCATS DSHEA and TCM libraries (AID 1919974).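 Note: luminescence from luciferin released by CYP2C19 oxidation of a pro-luciferin substrate.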 Note: potency is the fitted concentration of half-maximal effect. In a few lines:
(§2)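 Luminescent P450-Glo format: compounds preincubated 15 min with enzyme and luciferin substrate, reaction run 30-45 min after NADPH regeneration solution. Intraplate controls: ketoconazole for CYP3A4 and CYP2C19, sulfaphenazole for CYP2C9.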

The nature of assay [5]: KB-3-1 P-gp reporter qHTS against the NCATS DSHEA and TCM libraries (AID 1919975). Note: 0% is about no effect. In a few lines:
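Parental KB-3-1 cells, 500 cells/well, in DMEM with 10% FBS, exposed 72 h at 37 C to compounds in concentration-response. Viability read by CellTiter-Glo luminescence after 30 min at room temperature.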

Assay [6] has as its target Cytochrome P450 1A2 (Homo sapiens) (UniProt P05177). The assay can be described thus: qHTS for inhibitors of CYPIA2 against the NCATS DSHEA and TCM libraries (AID 1919976).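 Note: light from luciferin formed by CYP1A2 from a pro-luciferin substrate; series mostly up to about 37 µM; % is set by controls: 0 for no effect and ±100 for the full control effect.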 Put shortly:
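Human CYP1A2 with pro-luciferin substrate (typically 100 mM KPO4), 15 min preincubation with compound, then 1x NADPH regeneration for 30-45 min at room temperature in the dark. Luciferin quantified by luciferase luminescence; furafylline intraplate control.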

The nature of assay [7]: qHTS Counterscreen for compound interference against the NCATS DSHEA and TCM libraries (AID 1919978).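 Note: compounds preincubated with 1 µM D-luciferin or buffer before detection reagent; % of control where 0% means no effect.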 The conditions noted are these: firefly luciferase detection reagent interference, luminescence. Put shortly:
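Firefly luciferase detection reagent was added after compounds (19.5 nM–39.8 uM final) had been incubated 15 min at room temperature with 1 uM D-luciferin or with 100 mM phosphate buffer alone. Luminescence was read after 30 min at room temperature.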

Assay [8] can be described thus: Dual reporter qHTS for agonist of Pregnane X Receptor (hPXR) against the NCATS DSHEA and TCM libraries: Fluorescence readout (AID 1920058). Note: 0% is about no effect. In a few lines:
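hPXR-Luc HepG2 cells, 2000/well in charcoal-stripped serum, attached 5 h, dosed for ~24 h at 37 °C. Fluorescence read is CellTiter-Fluor viability (Ex/Em 405/540 nm); rifampicin positive, tetraoctyl ammonium bromide (92 µM) cytotoxicity controls.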
On the technique in general: In qHTS, concentration-response curves come from the screen itself.

Assay [9] has as its target Phospholipid hydroperoxide glutathione peroxidase GPX4 (Homo sapiens) (UniProt P36969). The assay can be described thus: Primary qHTS Assay for Inhibitors of Recombinant Selenoprotein Glutathione Peroxidase 4 (GPX4) (AID 1845192). Note: nearly all actives have a fitted effect of over 65% in size. Put shortly: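 NADPH consumption, followed by fluorescence at 340/450 nm between 0 and 15 min, reports GPX4 activity via coupled glutathione reductase (100 nM). Enzyme 200 nM was pre-exposed to compound 30 min; 0.5 mM cumene hydroperoxide and 1 mM GSH served as substrates.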

In assay [10] the target is Luciferin 4-monooxygenase (Photinus pyralis) (UniProt P08659). The assay can be described thus: Primary firefly luciferase (FLuc) qHTS assay for identification of artifact compounds. (AID 1845220). Note: nearly all actives have a fitted effect of over 60% in size. The conditions noted are these: outcome: dose series up to 54.1 µM. In a few lines: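 Compounds sat 15 min at room temperature with 10 uM luciferin and 10 uM ATP (pH 7.6 Tris acetate). Firefly luciferase (10 nM final) was then added, and luminescence was read 5 min later. Data normalized to no-enzyme and DMSO controls were Hill-fitted.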

Assay [11] concerns Nanoluciferase (engineered Oplophorus gracilirostris luciferase). The assay can be described thus: Primary Nanoluciferase (NLuc) qHTS assay for identification of artifact compounds. (AID 1845222).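 Note: series mostly up to about 54 µM; 0% = DMSO and -100% = no enzyme.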 In a few lines: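 Luminescence from secreted NLuc (filtered, 1:55-diluted S16 cell medium) read 5 min after Nano-Glo substrate; compounds preincubated 15 min, RT. Hill fits of inhibition normalized to DMSO and no-enzyme.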

Assay [12] in a line: NCATS anti-infectives library activity on HEK293 viability as a counter-qHTS vs the C. elegans viability qHTS (AID 1745854).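 Note: HEK293 cells exposed to compounds for 24 hr before the viability read; % is set by controls: 0 for no effect and ±100 for the full control effect.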 In a few lines:
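HEK293 cells (1,500/well) exposed 24 hr at 37C to 1:5 titrations, up to 41.7 uM final; counter-screen to a C. elegans viability qHTS. Viability by CellTiter-Glo luminescence after 10 min at room temperature; digitonin as control.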

Assay [13] concerns the target Glutathione peroxidase 1 (Homo sapiens) (UniProt P07203). The assay can be described thus: Primary qHTS Assay for Inhibitors of Recombinant Selenoprotein Glutathione Peroxidase 1 (GPX1) (AID 1845191). Note: nearly all actives have a fitted effect of over 65% in size. In a few lines:
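10 nM GPX1 + cpd, 30 min RT; start w/ 1 mM GSH, 0.5 mM cumene hydroperoxide, 0.5 mM NADPH, 100 nM GR, 0.01% BSA; buffer 50 mM Tris-HCl pH 7.5, 2 mM EDTA, 150 mM NaCl; Fl 340/450, 0 & 15 min.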

In assay [14] the target is Rap guanine nucleotide exchange factor 3 (Homo sapiens) (UniProt O95398). The assay can be described thus: Counterscreen qHTS for antagonist of cAMP-regulated guanine nucleotide exchange factor 3 (EPAC1) (AID 1645888).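 Note: fluorescence loss as bound BODIPY-GDP is released from Rap1B; % of control where 0% means no effect.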 In a few lines:
(§3)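 Rap1B-BODIPY-GDP 250 nM + GDP 50 uM; cpds 7-pt, final 9.74 nM–152 uM (activator mode) or from 7.32 nM upwards (inhibitor mode); RT; FI 480/540 nm at 5 and 30 min, then ± cAMP, reread.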

For assay [15] the target is unchanged. As to the kind of experiment: Counterscreen qHTS for agonist of cAMP-regulated guanine nucleotide exchange factor 3 (EPAC1) (AID 1645889). Note: % of control where 0% means no effect; nearly all actives have a fitted effect of over 40% in size. In a few lines: as §3
In assay [16] the target is Cytochrome P450 2D6 (Homo sapiens) (UniProt P10635). As to the kind of experiment: qHTS for inhibitors of CYP2D6 against the NCATS DSHEA and TCM libraries (AID 1919972). Note: % is set by controls: 0 for no effect and ±100 for the full control effect. Put shortly:
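Luminescent P450-Glo read-out of CYP2D6 turnover of a luciferin substrate after NADPH-driven reaction of 30-45 min at room temperature. Compounds were first preincubated 15 min with enzyme at titrated concentrations; quinidine was the intraplate control.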

The target of assay [17] is Cytochrome P450 3A4 (Homo sapiens) (UniProt P08684). The assay can be described thus: qHTS for inhibitors of CYP3A4 against the NCATS DSHEA and TCM libraries (AID 1919971).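 Note: % is set by controls: 0 for no effect and ±100 for the full control effect; inhibition lowers luminescence from luciferin made by CYP3A4.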 Put shortly: as §2
Chain of Cytochrome P450 3A4 (Homo sapiens) (P08684 whole entry, looked up): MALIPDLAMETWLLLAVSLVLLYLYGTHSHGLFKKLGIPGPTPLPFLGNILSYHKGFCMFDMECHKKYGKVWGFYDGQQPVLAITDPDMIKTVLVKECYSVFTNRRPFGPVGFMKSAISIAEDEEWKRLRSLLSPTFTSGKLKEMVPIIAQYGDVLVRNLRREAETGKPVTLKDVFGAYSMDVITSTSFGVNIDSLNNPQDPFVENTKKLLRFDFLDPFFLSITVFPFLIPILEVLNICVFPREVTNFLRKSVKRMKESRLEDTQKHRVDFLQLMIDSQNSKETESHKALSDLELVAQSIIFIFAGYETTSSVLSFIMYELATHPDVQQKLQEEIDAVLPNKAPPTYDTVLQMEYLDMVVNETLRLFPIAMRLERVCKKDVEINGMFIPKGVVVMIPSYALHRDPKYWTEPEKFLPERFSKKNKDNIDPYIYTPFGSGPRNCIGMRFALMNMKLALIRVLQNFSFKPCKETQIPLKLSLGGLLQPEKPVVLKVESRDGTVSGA

This note sets out measurements from PubChem BioAssay (NCATS).

A number with no mark means an inactive call. Records with an inconclusive call do not appear. The source made the active and inactive calls. Calls come from the whole dose curve; as a rule, active = well fitted curve in the direction sought with a large enough effect; inconclusive = small, poorly fitted or top-dose-only effect, or another doubt; inactive = no such curve, though single readings can be large; an effect the other way counts as inactive or inconclusive.

Chain of Glutathione peroxidase 1 (Homo sapiens) (P07203 whole entry, looked up): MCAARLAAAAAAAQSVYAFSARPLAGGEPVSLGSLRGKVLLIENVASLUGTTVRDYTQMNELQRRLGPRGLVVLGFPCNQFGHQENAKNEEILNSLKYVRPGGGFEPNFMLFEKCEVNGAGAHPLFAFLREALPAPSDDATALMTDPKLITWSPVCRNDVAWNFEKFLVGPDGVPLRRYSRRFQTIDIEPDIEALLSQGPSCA
Chain of Phospholipid hydroperoxide glutathione peroxidase GPX4 (Homo sapiens) (P36969 whole entry, looked up): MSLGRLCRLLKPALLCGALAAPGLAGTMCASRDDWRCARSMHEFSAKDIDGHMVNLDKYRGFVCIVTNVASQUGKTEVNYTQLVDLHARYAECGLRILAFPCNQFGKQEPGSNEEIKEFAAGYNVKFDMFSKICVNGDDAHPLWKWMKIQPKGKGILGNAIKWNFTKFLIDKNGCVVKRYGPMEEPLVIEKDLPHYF
Chain of Cytochrome P450 1A2 (Homo sapiens) (P05177 whole entry, looked up): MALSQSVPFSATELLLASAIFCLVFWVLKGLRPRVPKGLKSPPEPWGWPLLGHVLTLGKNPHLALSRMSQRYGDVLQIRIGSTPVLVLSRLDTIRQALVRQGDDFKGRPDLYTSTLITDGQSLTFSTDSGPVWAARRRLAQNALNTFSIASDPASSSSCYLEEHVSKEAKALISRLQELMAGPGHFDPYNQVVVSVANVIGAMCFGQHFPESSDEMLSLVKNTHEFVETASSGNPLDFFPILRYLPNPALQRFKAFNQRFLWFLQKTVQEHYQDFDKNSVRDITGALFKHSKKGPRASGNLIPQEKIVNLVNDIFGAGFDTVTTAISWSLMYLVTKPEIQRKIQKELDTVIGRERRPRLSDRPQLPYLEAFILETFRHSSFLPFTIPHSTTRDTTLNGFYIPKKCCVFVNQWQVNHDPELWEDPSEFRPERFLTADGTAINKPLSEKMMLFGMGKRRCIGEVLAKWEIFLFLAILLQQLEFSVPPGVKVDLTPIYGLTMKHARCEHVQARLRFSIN
Chain of Cytochrome P450 2C19 (Homo sapiens) (P33261 whole entry, looked up): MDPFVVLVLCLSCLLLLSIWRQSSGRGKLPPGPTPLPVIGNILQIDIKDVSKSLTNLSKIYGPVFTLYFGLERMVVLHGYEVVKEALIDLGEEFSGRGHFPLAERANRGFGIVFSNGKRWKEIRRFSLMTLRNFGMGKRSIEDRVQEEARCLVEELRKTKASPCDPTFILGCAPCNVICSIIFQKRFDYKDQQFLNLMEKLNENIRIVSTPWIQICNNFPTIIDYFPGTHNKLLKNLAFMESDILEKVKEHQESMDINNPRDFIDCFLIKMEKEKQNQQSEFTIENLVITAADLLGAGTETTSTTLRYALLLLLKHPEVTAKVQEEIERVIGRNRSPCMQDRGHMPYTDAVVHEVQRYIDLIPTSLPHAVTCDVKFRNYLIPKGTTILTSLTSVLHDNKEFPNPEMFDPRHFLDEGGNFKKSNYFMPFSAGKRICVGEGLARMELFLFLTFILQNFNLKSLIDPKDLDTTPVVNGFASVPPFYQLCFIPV
Chain of Cytochrome P450 2D6 (Homo sapiens) (P10635 whole entry, looked up): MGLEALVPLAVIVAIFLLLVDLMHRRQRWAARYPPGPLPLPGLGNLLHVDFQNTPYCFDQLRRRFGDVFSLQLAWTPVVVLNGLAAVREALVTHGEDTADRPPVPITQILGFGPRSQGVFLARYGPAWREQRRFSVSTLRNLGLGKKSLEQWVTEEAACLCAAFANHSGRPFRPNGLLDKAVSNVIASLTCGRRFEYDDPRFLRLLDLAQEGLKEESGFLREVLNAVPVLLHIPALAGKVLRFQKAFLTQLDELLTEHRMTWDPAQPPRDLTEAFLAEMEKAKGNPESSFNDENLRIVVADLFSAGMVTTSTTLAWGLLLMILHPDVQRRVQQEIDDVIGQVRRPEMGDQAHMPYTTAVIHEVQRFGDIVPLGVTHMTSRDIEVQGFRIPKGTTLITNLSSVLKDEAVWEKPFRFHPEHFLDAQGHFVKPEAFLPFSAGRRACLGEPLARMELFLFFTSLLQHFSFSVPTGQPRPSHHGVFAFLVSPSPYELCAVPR
Chain of Rap guanine nucleotide exchange factor 3 (Homo sapiens) (O95398 whole entry, looked up): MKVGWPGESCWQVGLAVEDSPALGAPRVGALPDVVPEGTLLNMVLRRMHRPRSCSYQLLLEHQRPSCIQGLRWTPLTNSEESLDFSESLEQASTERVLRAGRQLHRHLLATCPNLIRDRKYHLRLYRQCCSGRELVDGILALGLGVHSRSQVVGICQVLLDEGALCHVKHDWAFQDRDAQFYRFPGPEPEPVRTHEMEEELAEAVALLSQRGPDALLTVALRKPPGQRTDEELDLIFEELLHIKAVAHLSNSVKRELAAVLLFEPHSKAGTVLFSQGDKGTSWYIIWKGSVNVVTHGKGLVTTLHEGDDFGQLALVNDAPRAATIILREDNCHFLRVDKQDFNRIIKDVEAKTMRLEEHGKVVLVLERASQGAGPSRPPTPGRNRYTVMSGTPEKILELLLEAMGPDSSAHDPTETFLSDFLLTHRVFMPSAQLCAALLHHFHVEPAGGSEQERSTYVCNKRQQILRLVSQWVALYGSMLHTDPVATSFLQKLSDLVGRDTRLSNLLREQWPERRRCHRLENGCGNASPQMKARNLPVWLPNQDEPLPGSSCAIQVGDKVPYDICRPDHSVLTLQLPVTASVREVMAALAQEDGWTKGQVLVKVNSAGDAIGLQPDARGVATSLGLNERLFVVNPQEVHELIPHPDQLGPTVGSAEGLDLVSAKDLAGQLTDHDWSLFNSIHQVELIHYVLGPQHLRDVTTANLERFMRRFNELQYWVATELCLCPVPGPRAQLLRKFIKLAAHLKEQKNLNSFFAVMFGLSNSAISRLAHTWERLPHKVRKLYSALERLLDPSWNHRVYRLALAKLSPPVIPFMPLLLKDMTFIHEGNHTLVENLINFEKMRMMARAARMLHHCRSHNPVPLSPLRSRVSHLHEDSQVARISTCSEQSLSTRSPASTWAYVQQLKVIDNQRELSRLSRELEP

`Oc1cccc(O)c1O`: the call in [1], in assay [2], in assay [3], in assay [5] and in [8] was inactive. Also, the Potency result in assay [4] and in assay [6] was “inactive” each time. In [7], the max response was -3.78%.

For the compound `C=C1CC[C@H](O)CC1=C/C=C1\CCC[C@]2(C)[C@@H]([C@H](C)/C=C/[C@H](C)C(C)C)CC[C@@H]12`, the compound was classed as inactive in assay [1], in [2], in assay [3], in assay [10], in [11] and in assay [5]. In addition, in assay [8], the compound was called inactive. For the same compound, the Potency result in [9] and in assay [6] was “inactive” throughout. Also, in assay [4], the Potency was 12.6 µM (active). In addition, the max response in assay [7] is -0.883%.

As for `Nc1ncnc2c1ncn2[C@H]1CC[C@@H](CO)O1`, the result in [12] was inactive.

On to `O=C(Nc1ccc(O)cc1)c1ccccc1O`, for which, in [12], the compound was classed as inactive. Moreover, the Potency result in assay [13] and in [9] was “inactive” each time.

For the compound `NCCCC[C@H](N)C(=O)O`, the activity change, negative = cytotoxicity in assay [12] is -19.5% [at 0.334 µM]. Besides, the outcome in assay [13] was “inactive [at 0.4 µM]”; in assay [9], “inactive [at 0.409 µM]”.

For the compound `Oc1ccc(/C=C/c2cc(O)cc(O)c2)cc1`, the compound was classed as inactive in [14], in assay [15], in assay [12], in assay [1], in [2] and in assay [3]. Besides, the outcome in [16], in assay [5] and in [8] was inactive. Further, the Potency result in [13] and in [9] was “inactive” throughout. Also, the max response in assay [7] is -1.38%.

For `CC(C)c1nc(N(C)S(C)(=O)=O)nc(-c2ccc(F)cc2)c1/C=C/C(O)CC(O)CC(=O)O` (stereo not drawn), the call in assay [12] was inactive. Also, the Potency entry in [13] and in assay [9] was “inactive” in each case.

Take `O=C1c2c(O)cccc2[C@H]([C@@H]2O[C@H](CO)[C@@H](O)[C@H](O)[C@H]2O)c2cc(CO)cc(O)c21`: the compound was called inactive in assay [12].

Consider `CC[C@H](CC[C@@H](C)[C@H]1CC[C@H]2[C@@H]3CC=C4C[C@@H](O)CC[C@]4(C)[C@H]3CC[C@]12C)C(C)C`, for which the outcome in [1], in assay [2], in assay [3], in [5] and in [8] was inactive. The Potency entry in [13] and in assay [9] was “inactive” throughout. Also, in assay [7], the max response was -1.45%.

Regarding `CC(C)=CCC/C(C)=C/C=C/C(C)=C/C=C/C(C)=C/C=C/C=C(C)/C=C/C=C(C)/C=C/C=C(\C)CCC=C(C)C`, the compound was classed as inactive in [12], in assay [1], in [2], in [3], in [17] and in assay [16]. In addition, the compound was called inactive in assay [5] and in assay [8]. Further, the Potency entry in [13], in assay [9], in assay [4] and in [6] was “inactive” each time. Moreover, the max response in assay [7] is 0.511%.
